Measured values published in PubChem BioAssay (Tox21).
Inconclusive results are not listed. Unmarked numbers belong to inactive results. The source made the active and inactive calls. Calls follow the shape of the dose curve; as a rule, active = well fitted activation curve with a large enough effect in the signal ratio in the repeat runs (not every such curve was filed as active); inconclusive = weak or mixed curves; inactive = flat fitted curve, though single readings scatter; the % refers to the signal ratio.
% is scaled to controls: 0 for no effect and ±100 for the full control effect.

Assay: qHTS assay to identify small molecule agonists of the hypoxia (HIF-1) signaling pathway (AID 1224846)
Settings: HRE-bla ME-180 cells, beta-lactamase ratio, 17 h; series mostly up to 76.8 µM
Method in brief: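 Agonist mode reporter screen. ME-180 cells stably expressing bla under HRE control received test compounds in DMSO for 17 hrs (37C, 5% CO2), and beta-lactamase activity was then detected with the CCF4-AM FRET substrate.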
With `CC1=CC[C@H](CC=O)C1(C)C` the outcome was “inactive”. In the case of `COc1ccc(N=Nc2cc(C)c(N=Nc3ccc(S(=O)(=O)O)cc3)cc2OC)cc1`, the outcome is reported as “inactive”. In the case of `C[Si]1(C)N[Si](C)(C)N[Si](C)(C)N1`, the outcome is reported as “inactive”. With `CCC(O)C(C)(C)C` (centres undefined) the outcome was “inactive”. In the case of `O=C(O)c1ccccc1C(=O)OCc1ccccc1`, the outcome is reported as “inactive”. With `C=CCOCC(O)CCl` (centres undefined) the outcome was “inactive”. In the case of `CCC1Nc2cc(Cl)c(S(N)(=O)=O)cc2S(=O)(=O)N1` (centres undefined), the outcome is reported as “inactive”. With `FC(F)(F)/C(=N\OCC1OCCO1)c1ccc(Cl)cc1` the outcome was “inactive”. For `C1=C\CC/C=C\CC/1`, the outcome was “inactive”. In the case of `CCCCCCCCCCCCC1CO1` (centres undefined), the outcome is reported as “inactive”. Work on `Nc1ccc(/C=C/c2ccc(N)cc2S(=O)(=O)O)c(S(=O)(=O)O)c1` yielded an activation of -0.978% [at 0.291 µM]. In the case of `O=S1(=O)CCCC1`, the outcome is reported as “inactive”. With `CC(=O)OC(C)c1ccccc1` (centres undefined) the outcome was “inactive”. With `O=C(Nc1cccc(C2=NCCN2)c1)Nc1cccc(C2=NCCN2)c1` the activation was -0.385% [at 15.8 µM]. With `CCOC(=O)CCCCCCCCC(=O)OCC` the outcome was “inactive”. With `CCCO` the outcome was “inactive”. For `CC(=O)N1CCN(c2ccc(O)cc2)CC1`, the outcome was “inactive”. For `C/C=C(\C)C(=O)OCC/C=C\CC`, the outcome was “inactive”. With `Cc1ccc(C(=O)C(=O)O)cc1C` the outcome was “inactive”. With `CC1=NN(c2ccc(S(=O)(=O)O)cc2)C(=O)C1N=Nc1ccccc1` (centres undefined) the outcome was “inactive”. With `Nc1cc(S(=O)(=O)O)ccc1S(=O)(=O)O` the outcome was “inactive”. With `Nc1cc(Cl)cc(S(=O)(=O)O)c1O` the outcome was “inactive”. In the case of `CC(=O)N(CC(O)CO)c1c(I)c(C(=O)NCC(O)CO)c(I)c(C(=O)NCC(O)CO)c1I` (centres undefined), the outcome is reported as “inactive”. With `CCOC(=O)C(C)(C)C` the outcome was “inactive”. For `CCCCCCCC[Si](OCC)(OCC)OCC`, the outcome was “inactive”. With `CC(C)=CC(C)(C)C` the outcome was “inactive”. For `COCCOCCOCCOC`, the outcome was “inactive”. For `CC(=O)OCC(=O)[C@@]1(O)[C@H](OC(C)=O)C[C@H]2[C@@H]3CCC4=CC(=O)C=C[C@]4(C)[C@@]3(F)[C@@H](O)C[C@@]21C`, the outcome was “inactive”. For `CCCCC(CC)COC(=O)c1ccccc1` (centres undefined), the outcome was “inactive”. With `C=C[C@@H](C)CCC=C(C)C` the outcome was “inactive”. With `CCCCCC1Nc2cc(C(F)(F)F)c(S(N)(=O)=O)cc2S(=O)(=O)N1` (centres undefined) the outcome was “inactive”. For `COc1cc([N+](=O)[O-])ccc1N`, the outcome was “inactive”. For `CC(CC(=O)O)CC(C)(C)C` (centres undefined), the outcome was “inactive”. With `CCCCC(CC)C(=O)OC(C)C` (centres undefined) the outcome was “inactive”.
